High-throughput results from PubChem.
TDP1 cell CPT = qHTS for Inhibitors of human tyrosyl-DNA phosphodiesterase 1 (TDP1): qHTS in cells in presence of CPT. chicken DT40 Tdp1-/-;hTDP1 cells + 20 nM CPT, ATP luminescence, 48 h. Potency, µM (top dose mostly 46.2 µM), for the others: at the highest dose activity change, negative = growth inhibition, most hits filed as inhibitors. actives 12% (n = 420,000); note: potency is the fitted concentration of half-maximal effect; nearly all actives have a fitted effect of over 55% in size
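Cell growth measured by CellTiter-Glo luminescence after a minimum 48 h, 37 C compound exposure with 20 nM CPT in Tdp1-knockout DT40 cells stably expressing hTDP1, seeded 400/well; qHTS titration format.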
DT40 TDP1 no CPT = qHTS for Inhibitors of human tyrosyl-DNA phosphodiesterase 1 (TDP1): qHTS in cells in absence of CPT | Potency, µM (highest dose often 46.2 µM), inactives show top-dose activity change, negative = growth inhibition, most hits filed as inhibitors | DT40 Tdp1-/- hTDP1 cells, no CPT, ATP luminescence, 48 h | actives 15% (n = 420,000) | AID 686978, 2013; note: potency is the fitted concentration of half-maximal effect; nearly all actives have a fitted effect of over 55% in size
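Seeded 400 DT40-hTDP1 cells/well (vehicle DMSO, no 20 nM CPT); pinned compounds; ≥48 hr at 37 °C; CellTiter-Glo luminescence as viability measure.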
HT1080 IDH1KD tx = qHTS for induction of synthetic lethality in tumor cells producing 2HG: qHTS for the HT-1080-IDH1KD cell line. Potency, µM (top dose mostly 46.1 µM), for the others: at the highest dose activity, negative = toxicity, actives largely listed as cytotoxic. actives 2% (n = 360,000). HT-1080 IDH1 knockdown viability, ATP luminescence, 48 h;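 note: potency is the fitted concentration of half-maximal effect; 0% = DMSO wells and -100% = cell-free medium wells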
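% activity derives from luminescence (CellTiter-Glo), normalised to DMSO and no-cell wells. HT-1080-IDH1KD cells, 750/well, had 48 h compound exposure at 37 °C.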
IL-1B inflam inh = qHTS for Inhibitors of Inflammasome Signaling: IL-1-beta AlphaLISA Primary Screen; THP-1 LPS/ATP IL-1B secretion, AlphaLISA, 16 h; hits give low values; activity change, % at 57.5 µM; actives 4.7% (n = 360,000); in the data active = activity change below about -50%; inconclusive = mostly about -30% to -49%
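Secreted IL-1B measured by AlphaLISA bead assay after 16 h compound exposure of THP-1 cells; compounds (final up to 57.5 uM) added 1 h before LPS (250 ng/mL) and ATP (1.25 mM) stimulation; lower signal means less secretion.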
HT1080NT lethal = qHTS for induction of synthetic lethality in tumor cells producing 2HG: qHTS for the HT-1080-NT fibrosarcoma cell line. HT-1080-NT fibrosarcoma viability, CellTiter-Glo ATP luminescence, 48 h. Potency, µM (highest dose often 46.1 µM), for inactives: at the top dose activity, negative = less viability, most hits filed as cytotoxic. actives 1.6% (n = 360,000);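 note: NT is the 2HG producing partner of a matched IDH1 knockdown line; potency is the fitted concentration of half-maximal effect; 0% = DMSO-treated cells and -100% = media-only wells without cells; nearly all actives have a fitted effect of over 55% in size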
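Read-out is CellTiter-Glo luminescence after 10 minutes at room temperature, following 48 hours' compound treatment of HT-1080-NT cells (750 cells/well, RPMI, 5% FBS, 37 degrees C).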
Numbers without * were called inactive; ? = inconclusive; / = not tested or not shown; [ ] = another dose, or the depositor's remark. A selection: hits, their analogues and other compounds. The true share with any hit is near 19%. Unless noted, calls come from the whole dose curve; as a rule, active = well fitted curve in the direction sought with a large enough effect; inconclusive = small, poorly fitted or top-dose-only effect, or another doubt; inactive = no such curve, though single readings can be large; an effect the other way counts as inactive or inconclusive. Unless noted, % is set by controls: 0 for no effect and ±100 for the full control effect.

SMILES | TDP1 cell CPT | DT40 TDP1 no CPT | HT1080 IDH1KD tx | IL-1B inflam inh | HT1080NT lethal
Cc1ccccc1N1CC(c2nc3ccccc3n2CCC2CCCCC2)CC1=O (centres undefined) | 13µM* | 10µM* | / | / | /
CC(=O)N1CCOc2ccc(S(=O)(=O)N3CCC(C(=O)NCc4ccc(C)cc4)CC3)cc21 | -3% | 15% | 2% | 22 | 22%
COc1ccccc1CNc1ncnc2onc(-c3ccc(F)cc3)c12 | -30% | -32% | / | / | /
Cc1ccc2sc(-c3ccc(NC(=O)c4cc(-n5cnnc5)ccc4Cl)cc3)nc2c1 | 13µM* | 9.2µM* | 9% | -16 | -2%
O=C(Nc1cccc(C(=O)N2CCN(c3ccc(Cl)cc3)CC2)c1)c1nsc2ccccc12 | 15µM* | 10µM* | / | / | /
C/C(=N\NC(N)=S)c1ccc2c(c1)OCCO2 | -23% | ? | 3% | 3 | 2%
COCCn1c(Cc2ccccc2)nnc1SCc1nc2ccccc2c(=O)[nH]1 | ? | 16µM* | -1% | 19 | 1%
COC(=O)c1ccc2nc(-c3cccc(Br)c3)c(Cc3ccccc3OC)n2c1 | ? | 21µM* | 12µM* | 0 | 10%
Cc1ccccc1NC(=S)N/N=C/c1ccc(O)cc1O | 10µM* | 9.2µM* | 10µM* | 72 | ?
O=C(CCC(=O)NNC(=O)c1ccccc1[N+](=O)[O-])NCc1ccccc1 | 8% | 5% | 15% | -8 | 13%
OC[C@@H]1CN(Cc2ccccc2)C[C@H](n2cnc3c(NCc4ccco4)ncnc32)O1 | -18% | -6% | 10% | 0 | -1%
CC(C)(C)C(=O)COc1ccccc1[N+](=O)[O-] | 15µM* | ? | 0% | -16 | 1%
COc1ccc(-c2cc(C(F)(F)F)nc(N3CCN(Cc4ccccc4)CC3)n2)cc1OC | ? | ? | 0% | 19 | -3%
O=C(CNCc1ccc(Cl)cc1)Nc1cc(S(=O)(=O)N2CCCC2)ccc1Cl | 21µM* | ? | -2% | -3 | 4%
COCCn1ccc2c(OCC(=O)NCc3ccc(C)cc3)cccc2c1=O | -5% | 0% | -3% | -8 | -2%
c1cncc(CNCc2ccco2)c1 | -8% | 4% | 15% | 18 | 18%
CSc1ccc(/C=C/c2nc3ccccc3n2S(=O)(=O)c2ccc(Br)cc2)cc1 | 15µM* | 10µM* | / | / | /
O=C(CCCN1C(=O)c2ccccc2C1=O)Nc1nnc(C2CC2)s1 | 13% | -4% | 1% | 36 | 6%
Cc1cc(F)ccc1S(=O)(=O)N(CC(=O)N1CCOCC1)CC(=O)N1CCOCC1 | -11% | -22% | 2% | 2 | -2%
CCN(CC(=O)Nc1ccc(NC(C)=O)cc1)C(=O)c1cccc(S(=O)(=O)N2c3ccccc3CC2C)c1 (centres undefined) | -4% | -3% | -10% | -20 | -22%
COCCN(C(=O)Cc1ccc(OC)c(OC)c1)c1nc(-c2cc(OC)ccc2OC)cs1 | 18µM* | ? | 9% | 39 | 11%
Cc1cc(OCC(=O)NCc2ccccn2)c2c(C)cc(=O)oc2c1 | 7% | 0% | 8% | 9 | 9%
O=C(CNC(=O)c1ccco1)NCc1ccc2c(c1)OCO2 | 1% | 4% | 9% | 9 | 7%
CCOC(=O)c1c(C)[nH]c(C)c1S(=O)(=O)NCC(=O)Nc1cc(C)ccc1OC | ? | -19% | / | / | /
O=C(CCc1ccc(S(=O)(=O)N2CCOCC2)cc1)Nc1ccc(F)cc1[N+](=O)[O-] | ? | -28% | -1% | -4 | 0%
SMILES | TDP1 cell CPT | DT40 TDP1 no CPT | HT1080 IDH1KD tx | IL-1B inflam inh | HT1080NT lethal
C#CCOc1ccc(/C=C2/C(=O)NN(c3ccc(F)cc3)C2=O)cc1OC | 0% | 11% | -21% | 37 | -25%
COc1cc(Cl)ccc1NC(=O)COc1ccccc1C(=O)N1CCN(c2ccc(O)cc2)CC1 | 23µM* | 23µM* | -21% | -9 | -21%
COc1ccc(Cc2c3cc(OC)c(OC)cc3cc[n+]2C)cc1OC | -18% | -12% | -3% | 2 | 3%
COc1ccc(CN=C2NN=C(c3ccccc3)CS2)cc1 | 3% | ? | 10% | 56 | 6%
CCC(C)n1c(=N)c(C#N)cc2c(=O)n3cc(C)ccc3nc21 (centres undefined) | -2% | -3% | -1% | -8 | 10%
O=C(NCC(c1cccnc1)N1CCc2ccccc21)c1ccc(F)cc1 (centres undefined) | 23µM* | 18µM* | / | / | /
CCc1ccc2c(c1)c(N=NC1=NC(=O)CS1)c(O)n2C | -28% | 16µM* | 6% | -13 | 2%
CCCSc1nc(C)cc(C)c1C(N)=O | 5% | 5% | 20% | -6 | 14%
O=C(NCCOCCn1c(=O)oc2ccccc21)Nc1cccc(Cl)c1 | 7.3µM* | 8.2µM* | / | / | /
N[C@@H](CCS(=O)O)C(=O)O | ? | -9% | / | / | /
COC(=O)c1cc(S(=O)(=O)N2CCN(c3ccc(OC)cc3)CC2)cn1C | -24% | -10% | -6% | 0 | 0%
O=C(c1cc(COc2cccc(C(F)(F)F)c2)on1)N1CCC(Oc2cccnc2)CC1 | 15µM* | 12µM* | -16% | -15 | -3%
CC(=O)C1=C(C)NC(SCC(=O)c2ccccc2)=C(C#N)C1CC(C)C (centres undefined) | ? | 16µM* | -7% | -7 | -6%
Cc1ccccc1-c1nc(NC(=O)CSc2ncnc3sc4c(c23)CCCC4)ns1 | 0% | -4% | / | / | /
C[C@@H](NC(=O)[C@@H]1CCCN1C(=O)[C@@H]1CCCN1C(=O)c1cccc(Cl)c1)c1ccccc1 | -24% | -17% | 7% | 12 | 10%
CCN(Cc1ccccc1)S(=O)(=O)c1ccc(OC)cc1 | ? | 16µM* | 1% | -4 | -2%
Cc1ccc(C(=O)N/C(=C\c2ccco2)C(=O)NCc2cccnc2)cc1 | 4% | -23% | 19% | 21 | 15%
